Each structure is given as a SMILES string. Records with an inconclusive call do not appear. Values without a mark were called inactive. The call rests on the fitted dose curve; in most records, active means well fitted inhibition curve with a large enough effect; inconclusive means small, poorly fitted or top-dose-only effect; inactive means flat fitted curve, though single readings scatter.
On the % scale 0 is the no-effect control and ±100 the full control effect.

For the test, the target named is Ubiquitin carboxyl-terminal hydrolase 1 (Homo sapiens) (UniProt O94782). As to the kind of experiment: Inhibitors of USP1/UAF1: Pilot qHTS (AID 504865).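 Further: rhodamine fluorescence freed from ubiquitin-rhodamine substrate followed over time; top concentration of the series differs between compounds; nearly all actives have a fitted effect of over 35% in size.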 The note with it: purified USP1/UAF1, Ub-rhodamine cleavage fluorescence; series mostly up to 114 µM; activity change, negative = inhibition: at the top concentration. The essentials: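 Enzyme-free wells gave the negative control, while test wells held 1nM USP1/UAF1 preincubated with compound for 15 min at room temperature. Ub-Rho at 150nM final started the reaction, and fluorescence at 480/540 nm was recorded kinetically.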
Sequence of Ubiquitin carboxyl-terminal hydrolase 1 (Homo sapiens) (O94782 whole entry, looked up): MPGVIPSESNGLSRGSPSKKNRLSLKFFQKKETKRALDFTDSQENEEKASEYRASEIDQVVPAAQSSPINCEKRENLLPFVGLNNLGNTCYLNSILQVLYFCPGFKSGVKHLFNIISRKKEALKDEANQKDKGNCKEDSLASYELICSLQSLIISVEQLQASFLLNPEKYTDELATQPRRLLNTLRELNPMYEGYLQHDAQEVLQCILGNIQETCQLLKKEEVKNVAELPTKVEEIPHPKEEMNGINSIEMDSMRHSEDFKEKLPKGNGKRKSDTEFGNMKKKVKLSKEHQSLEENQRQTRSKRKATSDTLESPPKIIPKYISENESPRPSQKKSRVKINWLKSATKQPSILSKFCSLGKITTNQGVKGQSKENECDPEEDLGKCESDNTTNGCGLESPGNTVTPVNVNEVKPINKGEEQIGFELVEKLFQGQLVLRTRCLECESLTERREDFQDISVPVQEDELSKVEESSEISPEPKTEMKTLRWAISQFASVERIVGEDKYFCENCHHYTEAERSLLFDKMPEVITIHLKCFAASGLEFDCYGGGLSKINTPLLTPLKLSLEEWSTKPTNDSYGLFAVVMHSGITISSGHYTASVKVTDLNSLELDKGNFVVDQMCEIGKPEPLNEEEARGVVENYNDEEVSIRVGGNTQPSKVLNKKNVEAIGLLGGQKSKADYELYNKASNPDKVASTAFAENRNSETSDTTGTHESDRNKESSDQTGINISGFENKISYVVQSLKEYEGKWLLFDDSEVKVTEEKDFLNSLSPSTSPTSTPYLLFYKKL
Turning to `CC(C)(O)[C@@H]1C2OC(=O)[C@@H]1[C@]1(O)C[C@H]3O[C@]34C(=O)O[C@H]2[C@]14C`, the “activity change, negative = inhibition” value is -10.9%.
Take `CC(C)OC(=O)Nc1cccc(Cl)c1`: the “activity change, negative = inhibition” value was -13.2%.
Regarding `CNC(=O)Oc1cccc2c1OC(C)(C)O2`, the “activity change, negative = inhibition” value was -7.98%.
As for `CC[C@@H]1CN2CC[C@@H]1C[C@H]2[C@H](O)c1ccnc2ccc(OC)cc12`, the “activity change, negative = inhibition” value was -5.78%.
As for `CC(=O)CC1CCCCN1` (stereo not drawn), the figure is -12.2%; as for `CC(C)c1cc2c(c(O)c1O)[C@]1(C(=O)O)CCCC(C)(C)C1CC2` (stereo partly drawn), -3.88%; as for `COc1cc(C2c3cc4c(cc3C(O)C3COC(=O)C23)OCO4)cc(OC)c1O` (stereo not drawn), -8.97%.
As for `C/C=C(\C)C(=O)OC1CC(OC(C)=O)[C@@]2(C(=O)OC)COC3C2[C@@]12CO[C@](O)(C(=O)OC)C2[C@](C)(C12OC1(C)C1CC2OC2OC=C[C@]21O)C3O` (stereo partly drawn), the figure is -14.4%.
For `COC(=O)COc1cc(Cl)c(Cl)cc1Cl`, the “activity change, negative = inhibition” value was -12.7%.
Consider `O=c1cccc2n1CC1CC2CN2CCCCC12` (stereo not drawn), for which the “activity change, negative = inhibition” value is -6.96%.
As for `O=C1CCCC2[C@@H]3CCCN4CCC[C@@H](CN12)C34` (stereo partly drawn), the figure is 1.34%.
`CCCCSP(=O)(SCCCC)SCCCC`: the “activity change, negative = inhibition” value was -7.15%.
To `C[C@]12CCC3C(CC[C@H]4C[C@@H](O)CC[C@]34C)[C@@H]1CCC2=O` (stereo partly drawn) belongs -4.39%; to `CCS(=O)CCSP(=O)(OC)OC` (stereo not drawn), -10.7%; to `OCC1CCCN2CCCCC12` (stereo not drawn), -9.77%.
Regarding `COP(N)(=O)SC` (stereo not drawn), the “activity change, negative = inhibition” value is 6.47%.
As for `C[C@@]12CCC(=O)C[C@@H]1CC[C@@H]1[C@@H]2CC[C@]2(C)C(=O)CC[C@@H]12`, the figure is -10.1%; as for `O=C(CC[N+](=O)[O-])OCC1OC(O)C(OC(=O)CC[N+](=O)[O-])[C@@H](OC(=O)CC[N+](=O)[O-])C1OC(=O)CC[N+](=O)[O-]` (stereo partly drawn), -6.75%.

Source of the values: PubChem BioAssay (NCATS).
